# In PubChem BioAssay AID504465 (National Center for Advancing Translational Sciences (NCATS), 2011):
# About 210 (10%) of roughly 2,100 compounds were called active. About 53% were inconclusive and are not listed. The call rests on the fitted dose curve; in most records, active means well fitted inhibition curve with a large enough effect; inconclusive means small, poorly fitted or top-dose-only effect, or effect the other way; inactive means no such curve, though single readings can be large or run the other way. This is one part of the list. A call without a number means that no potency is given here.
# Experiment: IN Cell qHTS Assay for Inhibitors of the mTORC1 Signaling Pathway in MEF (Tsc2-/-, p53-/-) Cells: Sytravon; further: nearly all actives have a fitted effect of over 60% in size
# Details: phospho-rpS6 immunofluorescence, 24 h; series mostly up to 38.3 µM
# Summary of the method: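 Immunofluorescence of rpS6 phosphorylation (Ser235/236) in mouse embryonic fibroblasts lacking Tsc2 and p53, after 24 h compound exposure; Hoechst-normalized signal imaged, each well scored as % active cells relative to rapamycin (7.5 nM) and DMSO controls.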
# Potency means the concentration at half of the fitted maximal effect.
row,Structure (SMILES),Potency
1,CN(C)S(=O)(=O)c1ccc(C(=O)Nc2ccc(-n3nncc3-c3ccccc3)cc2)cc1,inactive
2,COc1cccc(NS(=O)(=O)c2ccc3c(c2)CCCN3C(=O)C2CCC2)c1,inactive
3,CCN1CCOC(=O)C1CC(=O)Nc1ccc(Br)cc1 (stereo unspecified),inactive
4,O=c1oc2ccccc2cc1-c1cn2cc(Cc3ccccc3F)sc2n1,inactive
5,COc1ccc(CCNC(=O)CCn2c(=O)c3ccccc3n(Cc3ccccc3C)c2=O)cc1OC,inactive
6,O=C(NCCc1ccc(F)cc1)C(=O)NCC(c1cccs1)S(=O)(=O)c1ccc(Cl)cc1 (stereo unspecified),inactive
7,COc1ccccc1NC(=O)CSc1nnc2c(n1)[nH]c1ccccc12,inactive
8,CCN1CCc2c(sc(NC(=O)CSc3ccccc3)c2-c2nc3ccccc3s2)C1,inactive
9,Cc1ccc(-c2noc(CCCC(=O)NCc3ccco3)n2)cc1,inactive
10,COC(=O)c1cc(C)nc2c1c(=O)nc(SCc1ccccc1Cl)n2C1CC1,inactive
11,COc1ccc(NC(=O)CSc2nc3ccccc3n2Cc2cccc(OC)c2)cc1,11.7 µM (active)
12,NC(=O)CSc1nc2ccc(NC(=O)COc3ccccc3Cl)cc2s1,inactive
13,CCOc1ccc(-c2cc(NC(=O)c3ccc(C)cc3)c(C(=O)OC)s2)cc1,inactive
14,COC(=O)C1=C(C)N(C(C)C)C(=O)C1(NC(=O)c1ccc(C(C)(C)C)cc1)C(F)(F)F (stereo unspecified),20.7 µM (active)
15,CCOc1ccc(Nc2nc(N)c(C(=O)c3ccccc3Cl)s2)cc1,inactive
16,CCc1ccc(CNC(=O)c2ccc(NC(=O)N3CCCCc4ccccc43)cc2)cc1,inactive
17,CCOC(=O)c1cccc(NC(=O)c2cc3sccc3n2Cc2ccc(Cl)cc2)c1,inactive
18,Cc1ccc(C(=O)n2nc(C)c(S(=O)(=O)N3CCCCCC3)c2C)cc1,inactive
19,CN(CCCNC(=O)c1cc2c(Cl)nc3ccccc3c2s1)Cc1ccccc1,18.5 µM (active)
20,FC(F)(F)c1ccc(C2=Nc3ccccc3NC(c3cccs3)=N2)cc1,inactive
21,O=C(Cn1cc(SCc2ccccc2)c2ccccc21)N1CCCCC1,inactive
22,COC(=O)c1scc(-c2ccc(C)cc2)c1S(=O)(=O)Nc1cc(Cl)ccc1C,inactive
23,CCc1nn(CC(=O)NCc2ccccc2Cl)c(=O)c2cccn12,3.29 µM (active)
24,Cc1ccc(C)c(CN2CCC(CNC(=O)c3cc4ccc5cccnc5c4[nH]3)CC2)c1,inactive
25,Cc1ccc(/C=C(\C#N)C(=O)Nc2ccc(Br)cc2)o1,inactive
26,Cc1ccccc1-c1nc(SCC(=O)N(C)c2ccccc2)c2c(=O)n(C)c(=O)n(C)c2n1,inactive

row,Structure (SMILES),Potency
1,Cc1cccc(C(CC(=O)NCC2(c3ccccc3)CCCC2)c2ccccc2)c1O (stereo unspecified),inactive
2,Cc1cc(C)c(NC(=O)c2sc3nc(C)cc(C)c3c2NC(=O)c2ccccc2)c(C)c1,inactive
3,CCOC(=O)c1c(NC(=O)c2ccc(S(=O)(=O)N3CCCC(C)C3)cc2)sc2c1CCN(C(C)C)C2 (stereo unspecified),inactive
4,CCN1CCOC(=O)C1CC(=O)Nc1ccc(C)c(Cl)c1 (stereo unspecified),inactive
5,CC(C)CCNC(=O)c1cccc(Nc2nc3ccccc3n3nnnc23)c1,4.14 µM (active)
6,COc1ccc(Nc2cc(C(=O)NCCCN3CCN(c4ccc(OC)cc4)CC3)c3ccccc3n2)cc1,inactive
7,CC(C)N(C(=O)CSc1cn(CC(=O)N2CCCCCC2)c2ccccc12)C(C)C,inactive
8,CCn1cc2nc(SCC(=O)Nc3cccc(Cl)c3C)n(Cc3ccc(Cl)cc3)c(=O)c2n1,inactive
9,O=C(CSc1nccn1-c1ccc(Cl)cc1)Nc1ccc(Cl)c(Cl)c1,inactive
10,CC(=O)c1c(C)oc2ccc(N(C(=O)c3ccncc3)S(=O)(=O)c3ccc(F)cc3C)cc12,inactive
11,O=C(NCC1CCN(Cc2ccccc2F)CC1)Nc1ccc(F)c(Cl)c1,inactive
12,COc1ccc(NC(=O)C2CCCN(S(=O)(=O)c3cccc4nonc34)C2)cc1Cl (stereo unspecified),inactive
13,Cc1cc(C)c2c(NC(=O)c3ccccc3Cl)c(C(=O)Nc3ccc(C)c(C)c3)sc2n1,1.65 µM (active)
14,CCCCS(=O)(=O)c1nc(-c2ccc(Br)cc2)cc(-c2ccccc2)c1C#N,3.29 µM (active)
15,COc1ccc(C(=O)CC2(O)C(=O)N(Cc3cccc(C(F)(F)F)c3)c3ccccc32)cc1 (stereo unspecified),4.65 µM (active)
16,COc1ccccc1C(=O)Nc1sc(Nc2ccccc2)nc1C(N)=O,18.5 µM (active)
17,Cc1ccc(NC(=O)CCNS(=O)(=O)c2cccc3nonc23)cc1Cl,inactive
18,Cc1ccccc1C(=O)Nc1cccc(OCc2cc(=O)n3cccc(C)c3n2)c1,inactive
19,Cc1[nH]n2c(=O)cc(-c3ccc(Cl)cc3)nc2c1-c1ccccc1,inactive
20,CCC(C(=O)N1CCN(c2cc(Cl)ccc2C)CC1)n1nc(C)c2sc3ccccc3c2c1=O (stereo unspecified),inactive
21,Cc1ccc2nc3sc(C(=O)Nc4ccc(F)cc4)cc3cc2c1,2.33 µM (active)
22,Cc1ccc(-c2nc(-c3cccs3)c(-c3cccs3)[nH]2)cc1,inactive
23,Cc1cc(C)c(Nc2ncnc3c2cnn3C)c(C)c1,inactive
24,COc1ccc(S(=O)(=O)NC2(C(F)(F)F)NC(=O)N(CCc3ccc(OC)c(OC)c3)C2=O)cc1 (stereo unspecified),inactive
25,O=S(=O)(c1ccccc1)c1nc(-c2cccs2)oc1SCc1ccccc1F,inactive
26,Cc1cccc(-n2c(C)nc3cc(C(=O)NC4CCCCCC4)ccc32)c1,inactive

row,Structure (SMILES),Potency
1,COc1ccccc1C(=O)Nc1cccc(OCc2cc(=O)n3ccccc3n2)c1,inactive
2,Cc1cc(Cl)ccc1NC(=O)C1CCCN1S(=O)(=O)c1ccc2c(c1)CCCC(=O)N2 (stereo unspecified),inactive
3,COc1cccc(C(=O)CC2(O)C(=O)N(Cc3ccccc3)c3ccccc32)c1 (stereo unspecified),inactive
4,Cn1nnnc1SCCCNCc1cccc(OCc2ccccc2Cl)c1,inactive
5,Cc1ccc(CN2CCC(CNC(=O)Nc3ccc(Cl)cc3)C2)cc1 (stereo unspecified),inactive
6,COc1ccc(NC(=O)[C@H]2O[C@@H]3OC(C)(C)O[C@@H]3[C@H]3OC(C)(C)O[C@H]32)c(OC)c1,inactive
7,COc1ccc(Cn2c(C(=O)O)c(CNCC(C)c3ccccc3)c3ccc(OC)cc32)cc1 (stereo unspecified),inactive
8,COc1ccc(CC(=O)Nc2sc3c(c2C(=O)Nc2ccccc2)CCCCC3)cc1,9.27 µM (active)
9,COc1ccc(Cl)cc1NC(=O)CCn1nc(C)cc1C,inactive
10,CC(NC(=O)c1c2c(nc3ccccc13)C(=O)N(C1CCCCC1)C2)c1ccccc1 (stereo unspecified),inactive
11,O=C(Cn1c(=O)c2ccccc2n(CC(=O)Nc2ccc(Cl)cc2)c1=O)NCCc1ccccc1,14.7 µM (active)
12,Cc1cc(C)cc(NC(=O)C2CCCN2S(=O)(=O)c2ccc3nc(-c4ccccc4)[nH]c3c2)c1 (stereo unspecified),inactive
13,CCOC(=O)C1=C(C)NC(=O)NC1c1cn(-c2ccccc2)nc1-c1ccc(OC(C)C)cc1 (stereo unspecified),inactive
14,Cc1ccc(-n2cnc3cc(C(=O)NCCC4=CCCCC4)ccc32)cc1Cl,inactive
15,CC(C)S(=O)(=O)c1oc(-c2cccs2)nc1S(=O)(=O)c1ccc(F)cc1,0.927 µM (active)
16,Cc1ccc(S(=O)(=O)N2CCc3cc(C(=O)Nc4ccc(C(F)(F)F)cc4)ccc32)cc1,inactive
17,CCc1ccccc1NC(=O)CCNS(=O)(=O)c1ccc2c(c1)CCN2C(=O)C1CC1,inactive
18,CCc1ccc(Sc2cc(C(=O)NCCCN3CCCC(C)C3)c3ccccc3n2)cc1 (stereo unspecified),inactive
19,O=c1c(-c2cc(-c3ccc(F)cc3)nc3c2COc2ccc(Cl)cc2-3)coc2ccc(F)cc12,inactive
20,Cc1c(Cl)ccc2sc(NC(=O)c3ccc(S(=O)(=O)N4CCCc5ccccc54)cc3)nc12,inactive
21,CCOC(=O)N1CCc2c(sc3c2C(=O)NC(c2cc(OC)c(OC)c(OC)c2)N3)C1 (stereo unspecified),inactive
22,COc1ccccc1CNS(=O)(=O)c1ccc(-c2cnc(C3CC3)o2)cc1,inactive
23,CCC1CCCCN1CCCNC(=O)c1ccc2c(c1)N(Cc1cccc(Cl)c1)C(=O)c1ccccc1S2(=O)=O (stereo unspecified),inactive
24,CCN1CCN(c2cc(C)c3cc(NC(=O)c4cc(Cl)ccc4OC)ccc3n2)CC1,2.93 µM (active)
